Laboratory results from PubChem BioAssay.

biological target: GTPase HRas (Homo sapiens) (UniProt P01112); experiment: inhibitors of GTP binding to wildtype Ras, dose response, biochemical, multiplex bead flow cytometry (AID 1335); details: bead-based flow cytometry, Bodipy-GTP binding to GST-Ras; at 100 µM (top of the series) unless noted
Sequence (P01112 whole entry, looked up): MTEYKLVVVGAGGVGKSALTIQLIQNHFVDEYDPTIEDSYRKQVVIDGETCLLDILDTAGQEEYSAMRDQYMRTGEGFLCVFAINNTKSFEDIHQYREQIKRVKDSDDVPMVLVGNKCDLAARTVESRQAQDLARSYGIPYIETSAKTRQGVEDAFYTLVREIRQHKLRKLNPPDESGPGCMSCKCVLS

Question: CCCN(N=Nc1cccc([N+](=O)[O-])c1)c1cccc([N+](=O)[O-])c1 was tested. Which GTP binding, percent of control did it give?
Answer: 156%

Question: For S=C(NCCc1ccccc1)NC1CC1, which GTP binding, percent of control is on record?
Answer: 79.2%

Question: With Cc1nn2c(-c3cccc(NC(=O)c4ccco4)c3)nnc2c2ccccc12 as the compound, how does the GTP binding, percent of control read?
Answer: 51% [at 33.3 µM]

Question: Cc1cc(C(=O)NC(=S)Nc2cccc(C(=O)O)c2C)ccc1[N+](=O)[O-] was tested. Which GTP binding, percent of control did it give?
Answer: 85.8%

Question: For O=C(O)c1cccc(NCc2ccccc2)c1, which GTP binding, percent of control is on record?
Answer: 86.9%

Question: How did the GTP binding, percent of control turn out when COc1ccc(N=C2S/C(=C\c3ccc(N4CCOCC4)o3)C(=O)N2CCc2c[nH]c3ccccc23)cc1 was run?
Answer: 212%

Question: With C/C(=N\NC(=O)CC1N=C(Cc2ccccc2)NNC1=O)c1ccc(Cl)cc1Cl (stereo not given) as the compound, how does the GTP binding, percent of control read?
Answer: 160%

Question: Which GTP binding, percent of control does the source give for Nc1[nH]n2c(=O)c3c(nc2c1N=Nc1ccc(Cl)cc1)CCCC3 here?
Answer: 49.2%

Question: Which GTP binding, percent of control does the source give for Cc1cc2nc3c(=O)[nH]c(=O)[nH]c3nc2c([N+](=O)[O-])c1N here?
Answer: 75.6%

Question: COC(=O)c1ccc(COc2ccccc2/C=N/Nc2cccc(C(=O)O)c2)cc1 was tested. Which GTP binding, percent of control did it give?
Answer: 100%

Question: With Cc1ccc(CNCc2c(C)[nH]c(C)c2C(=O)O)cc1 as the compound, how does the GTP binding, percent of control read?
Answer: 88.9%

Question: For COCCNc1nnnc2c1sc1nc(N3CCOCC3)c3c(c12)CCCC3, which GTP binding, percent of control is on record?
Answer: 64.1%

Question: Which GTP binding, percent of control does the source give for CC(C)Nc1nnc(SCC(=O)Nc2ccc3c(c2)C(=O)c2ccccc2C3=O)s1 here?
Answer: 50.9%

Question: Which GTP binding, percent of control does the source give for O=C(Cn1cnc2cc([N+](=O)[O-])ccc2c1=O)NCCc1ccc(Cl)cc1 here?
Answer: 85.2%

Question: With CCOc1cc(/C=C2/NC(=O)NC2=O)cc([N+](=O)[O-])c1O as the compound, how does the GTP binding, percent of control read?
Answer: 64.7%

Question: With Cc1ccc(N=Nc2c(N)[nH]n3c(=O)cc(-c4ccccc4)nc23)cc1 as the compound, how does the GTP binding, percent of control read?
Answer: 125%

Question: With C=CCN1C(=O)/C(=C/c2ccc(N(C)C)cc2)S/C1=N\c1nnc(CC)s1 as the compound, how does the GTP binding, percent of control read?
Answer: 90.2%

Question: Which GTP binding, percent of control does the source give for O=[N+]([O-])c1cc(Cc2ccccc2)cc(C=Nc2ccc(N3CCOCC3)cc2)c1O here?
Answer: 65.5%

Question: For COc1ccc(CNC(=O)C2CC(=O)N(c3ccc(OCC(=O)N4C(C)CCCC4C)cc3)C2)cc1 (stereo not given), which GTP binding, percent of control is on record?
Answer: 177%

Question: O=C(O)c1cccnc1SCc1ccc([N+](=O)[O-])cc1 was tested. Which GTP binding, percent of control did it give?
Answer: 92%

Question: For O=C(Nc1ccccc1F)c1ccccc1-c1ccccc1, which GTP binding, percent of control is on record?
Answer: 60.2%

Question: Cc1nn2c(N)csc2nc1=O was tested. Which GTP binding, percent of control did it give?
Answer: 67.8%

Question: For O=[N+]([O-])c1ccc(/C=C/C2=NN(c3ccccc3)C(c3ccco3)C2)cc1 (stereo not given), which GTP binding, percent of control is on record?
Answer: 132%

Question: Which GTP binding, percent of control does the source give for COc1cc(/C=N/Nc2ncnc3sc4c(c23)CCC4)ccc1O here?
Answer: 48.1%

Question: How did the GTP binding, percent of control turn out when COc1ccc(/C=C2/N=C(SCC(=O)Nc3cc(C)on3)N(c3ccccc3)C2=O)cc1 was run?
Answer: 54.1%

Question: How did the GTP binding, percent of control turn out when Cn1nc([N+](=O)[O-])c(C(C#N)c2ccccn2)c(Cl)c1=O (stereo not given) was run?
Answer: 74.7%

Question: For Cc1ccc(C(C)C)c(OCCn2cc(C(=O)O)c3ccccc32)c1, which GTP binding, percent of control is on record?
Answer: 86.3%

Question: COc1cc(N2CCCC2)c(OC)cc1/C=C(/C#N)c1cccc(Br)c1 was tested. Which GTP binding, percent of control did it give?
Answer: 110%

Question: With COc1cc(CCNc2ccc3nnc(-c4ccccc4)n3n2)cc(OC)c1OC as the compound, how does the GTP binding, percent of control read?
Answer: 44%

Question: How did the GTP binding, percent of control turn out when Oc1ccc(C2=Nn3c(nnc3-c3ccco3)SC2)cc1O was run?
Answer: 35.2%

Question: Which GTP binding, percent of control does the source give for Nc1[nH]c(=S)nc2nc(-c3ccccc3)c(-c3ccccc3)nc12 here?
Answer: 81.4%

Question: Which GTP binding, percent of control does the source give for COc1ccc(CNc2ccccc2C(=O)O)cc1 here?
Answer: 93.4%

Question: Which GTP binding, percent of control does the source give for CCOc1ccc(-n2nc3c(=S)[nH]nc(C)c3c2C)cc1 here?
Answer: 66.6%

Question: Which GTP binding, percent of control does the source give for CCOc1ccc2nc(SCc3ccc(CC(=O)O)cc3)c(C#N)cc2c1 here?
Answer: 73.2%

Question: With COc1ccccc1OCCn1cc(C(=O)O)c2c(C)cccc21 as the compound, how does the GTP binding, percent of control read?
Answer: 202%

Question: For Cc1[nH]c2ccccc2c1C(=O)CNc1nccs1, which GTP binding, percent of control is on record?
Answer: 58%

Question: How did the GTP binding, percent of control turn out when CCOc1cc(/C=C2\SC(=O)N=C2N)ccc1O was run?
Answer: 81%

Question: How did the GTP binding, percent of control turn out when NC(=O)c1cc2nc(-c3ccco3)cc(C(F)(F)F)n2n1 was run?
Answer: 40.3%

Question: With O=C(C1CCCO1)N1CCN(C(=S)Nc2ccccc2C(F)(F)F)CC1 (stereo not given) as the compound, how does the GTP binding, percent of control read?
Answer: 64.3%

Question: How did the GTP binding, percent of control turn out when CCCCNc1nc(=S)[nH]c2cc(OC)c(OC)cc12 was run?
Answer: 47.8%
